{
  "source": "the OligoGym collection",
  "data": [
    {"target": "RBM28", "assay": "pooled miR-30 sensor sort-seq; sequence = guide strand", "details": "shRNA", "values": [
      {"sequence": "TTGCACAGCTTTATCCTCTTGC", "sensor-assay potency score (higher = more potent)": 0.184},
      {"sequence": "TTATATTGTTCGACCAGCTGGT", "sensor-assay potency score (higher = more potent)": 0.168},
      {"sequence": "TTGGTCTGGAACCCGGTCCATG", "sensor-assay potency score (higher = more potent)": -1.16}
    ]},
    {"target": "RBM38", "assay": "pooled miR-30 sensor sort-seq; sequence = guide strand", "details": "shRNA", "values": [
      {"sequence": "TAAACAGTCCATTAACTTCTTG", "sensor-assay potency score (higher = more potent)": -0.519},
      {"sequence": "TACTGGTCATAGGTGGCCGGTG", "sensor-assay potency score (higher = more potent)": -1.24},
      {"sequence": "TTCGGGTCTTTGCAAGCCCTCT", "sensor-assay potency score (higher = more potent)": -1.39},
      {"sequence": "TTAACTTCTTGCTTTCAGGTTT", "sensor-assay potency score (higher = more potent)": 0.295},
      {"sequence": "AAGATCTTGGTGAACGTGGTGT", "sensor-assay potency score (higher = more potent)": 0.0778},
      {"sequence": "TAGCTGTAGCCCACGAAGCTGG", "sensor-assay potency score (higher = more potent)": -1.08},
      {"sequence": "TGGTACTGCACGAAAGTGGTGC", "sensor-assay potency score (higher = more potent)": -0.732},
      {"sequence": "AAACAGTCCATTAACTTCTTGC", "sensor-assay potency score (higher = more potent)": 0.128},
      {"sequence": "TTGGTGAACGTGGTGTCCTTCT", "sensor-assay potency score (higher = more potent)": -0.339},
      {"sequence": "TCGAAGTACTTCCTGAGCGAGG", "sensor-assay potency score (higher = more potent)": -1.24},
      {"sequence": "TATGGGTACTGGTCATAGGTGG", "sensor-assay potency score (higher = more potent)": -0.624},
      {"sequence": "ACGAAGATCTTGGTGAACGTGG", "sensor-assay potency score (higher = more potent)": -1.06}
    ]},
    {"target": "RBM45", "assay": "pooled miR-30 sensor sort-seq; sequence = guide strand", "details": "shRNA", "values": [
      {"sequence": "TTCATCTTCAACATCTCGGTGA", "sensor-assay potency score (higher = more potent)": 0.811},
      {"sequence": "TTGAATAAGGATCTCGTTGAAC", "sensor-assay potency score (higher = more potent)": -0.518},
      {"sequence": "TTTGAGGCAACTGTGATCCAGA", "sensor-assay potency score (higher = more potent)": -0.334},
      {"sequence": "TTTATTTTTAGGTTCAGCCAAG", "sensor-assay potency score (higher = more potent)": -0.905},
      {"sequence": "TAAAATACTGAACCACTCCATG", "sensor-assay potency score (higher = more potent)": -0.914},
      {"sequence": "TACTATAATAATCTTGTTCAGA", "sensor-assay potency score (higher = more potent)": -0.469},
      {"sequence": "TATTACTATAATAATCTTGTTC", "sensor-assay potency score (higher = more potent)": -0.451},
      {"sequence": "TATATCTTCTAATACGTCTAAA", "sensor-assay potency score (higher = more potent)": -0.714},
      {"sequence": "TGGAAGTACAACATCTGTCTGG", "sensor-assay potency score (higher = more potent)": -0.0344},
      {"sequence": "TTCTTCATCTTCAACATCTCGG", "sensor-assay potency score (higher = more potent)": 0.279},
      {"sequence": "TAAATTGTTGCTGACTTGGGTT", "sensor-assay potency score (higher = more potent)": 0.143}
    ]},
    {"target": "RBMX", "assay": "pooled miR-30 sensor sort-seq; sequence = guide strand", "details": "shRNA", "values": [
      {"sequence": "TACCACTTTCAAATGATGGTTT", "sensor-assay potency score (higher = more potent)": -0.141},
      {"sequence": "TCCACTGCTACTGCGAACTGGT", "sensor-assay potency score (higher = more potent)": -0.729},
      {"sequence": "TATCCGTCACGTGAGCTGCTGT", "sensor-assay potency score (higher = more potent)": -0.783},
      {"sequence": "TTTCTTGTCTGCCAACCCGATC", "sensor-assay potency score (higher = more potent)": -1.65},
      {"sequence": "TCGACTTCCACCATATCCGTCA", "sensor-assay potency score (higher = more potent)": -0.253},
      {"sequence": "TATCGCTATATCCTCTTGATGG", "sensor-assay potency score (higher = more potent)": -1},
      {"sequence": "TATCTCTTCCACGTGATACAGG", "sensor-assay potency score (higher = more potent)": -1.23},
      {"sequence": "TAGTATCACGAGAACTTGGGTA", "sensor-assay potency score (higher = more potent)": -0.18},
      {"sequence": "TCTCTATCGCTATATCCTCTTG", "sensor-assay potency score (higher = more potent)": -1.36},
      {"sequence": "TCTATCGCTATATCCTCTTGAT", "sensor-assay potency score (higher = more potent)": -0.479},
      {"sequence": "TACAGGAGCTCTTCCTCCCATT", "sensor-assay potency score (higher = more potent)": -1.19},
      {"sequence": "ATATCCACCGTCATCCATGTGT", "sensor-assay potency score (higher = more potent)": -0.304}
    ]}
  ]
}
